Hit rate of the full screen: of about 5,500 compounds, about 2,000 (36%) were called active. Another 18% or so got no clear call; they are omitted. Cut-off read from the data, not from the text of the source: active = normalized growth mostly below about 0.91 (no sharp cut-off); inconclusive = no clear call, values can overlap the other calls; inactive = mostly above about 0.92. Some of the results follow.
Experiment: chemical genetic growth profiling, strain panel (AID 1159580);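 note: tested at 20 µM; growth read once vehicle control cultures reached saturation at 30 °C; 1 = growth at the plate median or of vehicle wells; lower values mean less growth of the strain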
Conditions: S. cerevisiae deletion strains, growth OD

Measured: normalized growth

CNCC[C@@H](Oc1ccc(C(F)(F)F)cc1)c1ccccc1
inactive: locus YAL040C, strain CLN3, stronger effect = lower value 1.04 | locus YCL061C, strain MRC1 (second series), stronger effect = lower value 0.977 | locus YDR150W, strain NUM1, stronger effect = lower value 0.998 | locus YDR363W, strain ESC2, stronger effect = lower value 0.943 | locus YER002W, strain NOP16, stronger effect = lower value 0.993 | locus YGR078C, strain PAC10, stronger effect = lower value 1.01 | locus YJR075W, strain HOC1, stronger effect = lower value 0.982 | locus YMR307W, strain GAS1, stronger effect = lower value 0.999 | locus YNL128W, strain TEP1, stronger effect = lower value 1.03 | locus YNL153C, strain GIM3, stronger effect = lower value 1.01 | locus YNL175C, strain NOP13, stronger effect = lower value 1.04 | locus YNL197C, strain WHI3, stronger effect = lower value 1.01 | locus YNL224C, strain SQS1, stronger effect = lower value 1.02 | locus YNL322C, strain KRE1, stronger effect = lower value 0.963 | locus YOR083W, strain WHI5 (second series), stronger effect = lower value 1.01 | locus YPL055C, strain LGE1, stronger effect = lower value 0.975 | locus YPL241C, strain CIN2, stronger effect = lower value 0.978

Source: PubChem BioAssay AID1159580 (chemical genetic matrix, 2015)
